From PubChem BioAssay
Calls of active or inactive are those of the source. Unless noted, no rule for the calls is given here.

What was measured:
[1] = system: Wnt5a (protein binding on small-molecule microarray); experiment: small molecules binding Wnt5a protein – biophysical, small-molecule microarray, 635/667 nm fluorescence, primary screen (AID 1142); details: 635 nm fluorescence, higher = more signal;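 also: fluorescence read at 667 nm with signal to noise per printed feature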
[2] = ATP-based viability of Huh7 replicon cells – cell-based, CellTiter-Glo luminescence, basal, 48 h, cytotoxicity control for HCV replication inhibitor project, primary screen (AID 1143); details: higher = more signal, called active from +8 up or from −8 down;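 also: Huh7 hepatoma cells carrying a hepatitis C replication reporter with no stimulus; test concentration not given here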
[3] = Pseudomonas biofilm growth suppression – PAO1 strain, BacTiter-Glo luminescence, LB-PBS, primary screen (AID 1144); details: P. aeruginosa PAO1 biofilm, 12 h, higher = more signal
[4] = basal CRE-LacZ reporter activity in PC12 – cell-based, unstimulated, primary screen (AID 1145); details: no forskolin, luminescence, 4.5 h, higher = more signal, called active from +8 up or from −8 down
[5] = forskolin-driven CRE-LacZ activity in PC12 – cell-based, CRE-LacZ reporter, forskolin-stimulated, primary screen (AID 1146); details: luminescence, 4.5 h, higher = more signal, called active from +8 up or from −8 down;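 also: PC12 cells with 6xCRE LacZ reporter stimulated by forskolin 10 µM; beta-galactosidase reporter signal reflecting CREB driven transcription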
[6] = molecular target: Streptavidin (Streptomyces avidinii) (UniProt P22629); experiment: compounds binding control protein streptavidin – biophysical, small-molecule microarray, 635/667 nm fluorescence, artefact control for SMM compound annotation, primary screen (AID 1147); details: higher = more signal;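 also: signal reflects streptavidin binding to arrayed compounds as a control protein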
[7] = probe aInhba binding on compound microarray – biochemical, small-molecule microarray, 635/667 nm fluorescence, primary screen (AID 1148); details: higher = more signal;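 also: score merges 667nm spot fluorescence with signal-to-noise for antibody binding to printed compounds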
Torsin-1A (Homo sapiens) [8] = molecular target: Torsin-1A (Homo sapiens) (UniProt O14656); experiment: TOR1A wild-type binding on microarray – cell lysate, small-molecule microarray, lysate, 635/667 nm, primary screen (AID 1149); details: COS7 hTOR1A-WT lysate, 635 nm fluorescence, higher = more signal
Torsin-1A (Homo sapiens) [9] = molecular target: Torsin-1A (Homo sapiens) (UniProt O14656); experiment: torsin A mutant lysate binding on microarrays – cell lysate, small-molecule microarray, COS7 lysate, 635/667 nm fluorescence, primary screen (AID 1150); details: COS7 hTOR1A mutant lysate, 635 nm fluorescence, higher = more signal;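 also: score pools 667 nm emission and signal to noise measuring lysate protein binding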
[10] = system: Sonic hedgehog protein (Shh); experiment: Sonic hedgehog microarray binding compounds – biochemical, small-molecule microarray, 635/667 nm fluorescence, primary screen (AID 1151); details: 635 nm fluorescence, higher = more signal;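 also: Shh protein binding to compounds spotted on small-molecule microarray slides; score combines spot fluorescence intensity with signal-to-noise across triplicate slides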
[11] = optical density shifts of acrAB sulA E. coli – strain DRC41, OD650, 48 h, E. coli filamentation inducer project, primary screen (AID 1152); details: higher = more signal, called active from +8 up or from −8 down;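 also: E. coli MC1000 strain DRC41 lacking acrAB efflux pump and sulA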
[12] = probe aLefty1 binding on compound microarray – biochemical, small-molecule microarray, 635/667 nm fluorescence, primary screen (AID 1153); details: higher = more signal;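 also: score merges spot fluorescence with signal-to-noise ratio from the scanned slide images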
[13] = plasmodial surface anion channel blockers, osmotic lysis – cell-based, P. falciparum Indochina, OD700, 1 h, primary screen (AID 1154); details: P. falciparum Indochina infected RBC osmotic lysis, higher = more signal, called active from +8 up or from −8 down
[14] = plasmodial surface anion channel blockers, osmotic lysis – cell-based, P. falciparum Indochina, OD700, 2 h, primary screen (AID 1155);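 also: lysis reports solute entry through the parasite surface anion channel PSAC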; details: P. falciparum Indochina infected erythrocytes, higher = more signal, called active from +8 up or from −8 down
[15] = changes in parasitized red cell lysis, either direction – P. falciparum Indochina, OD700, 3 h, PSAC antagonist project, primary screen (AID 1156); details: P. falciparum-infected erythrocytes, osmotic lysis, higher = more signal, called active from +8 up or from −8 down
[16] = plasmodial surface anion channel blockers, osmotic lysis – cell-based, P. falciparum Indochina, OD700, 18 h, primary screen (AID 1157); details: P. falciparum Indochina infected erythrocytes, osmotic lysis OD700, 18 h; higher = more signal, called active from +8 up or from −8 down
[17] = S6 kinase pathway phospho-S6 level changes – cell-based, A549, cytoblot, luminescence, serum-stimulated, primary screen (AID 1158); details: 5 h, higher = more signal;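 also: serum-stimulated A549 lung adenocarcinoma cells; signal is phosphorylated S6 detected by cytoblot immunostaining with HRP secondary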
[18] = molecular target: NADPH oxidase 2 (Homo sapiens) (UniProt P04839); experiment: compounds shifting NOX2 Amplex Red fluorescence – cell-based, HEK293-NOX2, PMA-stimulated, NOX inhibitor project, primary screen (AID 1159); details: 45 min, higher = more signal, called active from +8 up or from −8 down; also: test concentration not given here
[19] = molecular target: NADPH oxidase 4 (Homo sapiens) (UniProt Q9NPH5); experiment: compounds shifting NOX4 Amplex Red fluorescence – cell-based, HEK293-NOX4, tetracycline-induced, NOX inhibitor project, primary screen (AID 1160); details: HEK293-NOX4, Amplex Red H2O2 fluorescence, 45 min; higher = more signal, called active from +8 up or from −8 down
[20] = molecular target: NADPH oxidase 5 (Homo sapiens) (UniProt Q96PH1); experiment: compounds shifting NOX5 Amplex Red fluorescence – cell-based, HEK293-NOX5, NOX inhibitor project, primary screen (AID 1161); details: HEK293-NOX5, ionomycin, 45 min, higher = more signal
Chain of NADPH oxidase 5 (Homo sapiens) (Q96PH1 whole entry, looked up): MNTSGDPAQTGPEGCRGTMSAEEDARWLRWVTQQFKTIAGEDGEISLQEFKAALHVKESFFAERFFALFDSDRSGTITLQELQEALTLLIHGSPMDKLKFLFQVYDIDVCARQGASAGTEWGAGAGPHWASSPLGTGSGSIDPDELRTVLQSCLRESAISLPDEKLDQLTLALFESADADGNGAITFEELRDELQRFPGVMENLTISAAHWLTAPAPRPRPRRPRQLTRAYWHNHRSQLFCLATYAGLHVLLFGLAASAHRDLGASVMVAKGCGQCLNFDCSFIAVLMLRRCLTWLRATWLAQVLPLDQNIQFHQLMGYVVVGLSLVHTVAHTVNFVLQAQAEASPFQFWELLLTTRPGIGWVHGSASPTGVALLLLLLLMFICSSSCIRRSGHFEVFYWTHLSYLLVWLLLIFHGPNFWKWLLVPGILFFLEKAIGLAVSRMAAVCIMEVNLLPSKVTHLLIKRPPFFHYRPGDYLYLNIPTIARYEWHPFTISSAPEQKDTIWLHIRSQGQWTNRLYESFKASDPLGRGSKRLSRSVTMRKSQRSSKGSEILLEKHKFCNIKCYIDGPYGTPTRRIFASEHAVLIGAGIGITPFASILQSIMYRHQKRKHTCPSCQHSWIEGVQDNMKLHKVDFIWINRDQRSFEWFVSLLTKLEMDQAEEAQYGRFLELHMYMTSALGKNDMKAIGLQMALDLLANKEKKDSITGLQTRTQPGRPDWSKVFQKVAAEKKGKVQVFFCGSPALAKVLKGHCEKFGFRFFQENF

Chain of NADPH oxidase 2 (Homo sapiens) (P04839 whole entry, looked up): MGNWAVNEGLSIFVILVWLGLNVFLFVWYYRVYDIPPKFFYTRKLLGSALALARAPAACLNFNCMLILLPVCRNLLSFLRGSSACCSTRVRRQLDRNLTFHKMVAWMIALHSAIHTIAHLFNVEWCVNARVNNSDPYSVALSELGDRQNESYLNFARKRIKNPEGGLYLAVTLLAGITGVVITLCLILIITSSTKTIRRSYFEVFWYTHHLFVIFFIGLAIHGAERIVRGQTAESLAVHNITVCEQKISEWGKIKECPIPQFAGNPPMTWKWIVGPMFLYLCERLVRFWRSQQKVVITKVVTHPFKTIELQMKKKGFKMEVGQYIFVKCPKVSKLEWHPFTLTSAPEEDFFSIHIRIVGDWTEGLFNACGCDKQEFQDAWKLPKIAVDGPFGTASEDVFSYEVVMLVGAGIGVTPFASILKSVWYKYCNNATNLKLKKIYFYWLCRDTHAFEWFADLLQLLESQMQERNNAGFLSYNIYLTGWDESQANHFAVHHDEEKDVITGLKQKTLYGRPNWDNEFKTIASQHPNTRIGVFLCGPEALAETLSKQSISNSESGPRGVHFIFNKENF
Chain of NADPH oxidase 4 (Homo sapiens) (Q9NPH5 whole entry, looked up): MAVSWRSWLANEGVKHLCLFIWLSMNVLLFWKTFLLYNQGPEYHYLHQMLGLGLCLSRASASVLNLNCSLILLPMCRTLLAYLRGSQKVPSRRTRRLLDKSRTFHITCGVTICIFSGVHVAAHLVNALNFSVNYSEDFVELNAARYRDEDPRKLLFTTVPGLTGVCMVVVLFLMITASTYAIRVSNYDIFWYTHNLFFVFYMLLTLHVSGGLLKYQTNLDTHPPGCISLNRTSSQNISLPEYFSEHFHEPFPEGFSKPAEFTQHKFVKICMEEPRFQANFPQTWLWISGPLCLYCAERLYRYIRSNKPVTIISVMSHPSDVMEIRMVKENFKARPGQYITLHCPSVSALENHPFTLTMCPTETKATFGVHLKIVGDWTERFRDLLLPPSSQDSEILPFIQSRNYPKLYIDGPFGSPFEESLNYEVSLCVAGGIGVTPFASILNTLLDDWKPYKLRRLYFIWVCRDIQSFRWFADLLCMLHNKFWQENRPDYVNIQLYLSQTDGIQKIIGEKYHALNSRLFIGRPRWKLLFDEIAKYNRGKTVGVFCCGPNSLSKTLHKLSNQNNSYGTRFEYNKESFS
Chain of Torsin-1A (Homo sapiens) (O14656 whole entry, looked up): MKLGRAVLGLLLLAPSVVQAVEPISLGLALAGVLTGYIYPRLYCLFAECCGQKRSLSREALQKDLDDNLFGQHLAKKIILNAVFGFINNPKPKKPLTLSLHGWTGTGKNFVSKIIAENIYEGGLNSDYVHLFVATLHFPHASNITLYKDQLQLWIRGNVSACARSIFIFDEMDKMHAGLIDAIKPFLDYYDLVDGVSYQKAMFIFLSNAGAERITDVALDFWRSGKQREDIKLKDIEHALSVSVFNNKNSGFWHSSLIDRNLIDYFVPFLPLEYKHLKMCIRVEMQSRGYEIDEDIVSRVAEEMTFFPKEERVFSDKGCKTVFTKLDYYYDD
Chain of Streptavidin (Streptomyces avidinii) (P22629 whole entry, looked up): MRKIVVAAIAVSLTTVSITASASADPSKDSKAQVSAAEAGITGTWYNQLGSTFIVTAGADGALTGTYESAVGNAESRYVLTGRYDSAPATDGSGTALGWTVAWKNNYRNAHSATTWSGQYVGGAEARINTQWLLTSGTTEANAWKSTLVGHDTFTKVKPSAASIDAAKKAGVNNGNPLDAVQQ

SMILES | composite z-score [1] | z-score [2] | z-score [3] | z-score [4] | z-score [5] | composite z-score [6] | composite z-score [7] | composite z-score (Torsin-1A (Homo sapiens) [8]) | composite z-score (Torsin-1A (Homo sapiens) [9]) | composite z-score [10] | z-score [11] | composite z-score [12] | z-score [13] | z-score [14] | z-score [15] | z-score [16] | z-score [17] | z-score [18] | z-score [19] | z-score [20]
C[N+](C)(C)CCCC[C@@H]1NC(=O)[C@H]2C[C@@H](C(=O)NCCCCCNC(=O)CS)[C@@H](c3cccc(OCCO)c3)N2C1=O | 0.0448 | -0.907 (inactive) | 0.236 (inactive) | 0.13 (inactive) | 0.487 (inactive) | 0.474 | -0.176 | 0.116 | 0.653 | 0.602 | 0.19 (inactive) | 0.144 | 1.59 (inactive) | -0.0251 (inactive) | -0.89 (inactive) | 0.204 (inactive) | -0.0362 | 1.94 (inactive) | 0.816 (inactive) | 1.35
O=C1N(CCS(=O)(=O)c2ccccc2)c2ccccc2C[C@]12N=C(c1ccc(OCCCO)cc1)O[C@@H]2c1ccccc1 | 0.553 | -1.62 (inactive) | 0.851 (inactive) | 0.0219 (inactive) | -1.4 (inactive) | 0.404 | 0.0944 | 0.903 | 1.41 | 0.372 | -0.499 (inactive) | 0.732 | 26.3 (active) | 18.6 (active) | 1.85 (inactive) | 2.95 (inactive) | -0.18 | -0.304 (inactive) | 0.615 (inactive) | 0.627
COCCOC(=O)N1C(=O)[C@@]2(c3ccccc31)[C@H](C(=O)N1CCN(c3ncccn3)CC1)[C@H]1C(=O)O[C@H](c3ccccc3)[C@H](c3ccccc3)N1[C@@H]2c1ccccc1OCCO | 0.404 | -4.29 (inactive) | -1.51 (inactive) | -2.11 (inactive) | -0.885 (inactive) | 0.631 | -0.0323 | 0.545 | 0.0291 | 1.53 | 2.86 (inactive) | 0.867 | 10 (active) | 1.18 (inactive) | -0.427 (inactive) | 0.0951 (inactive) | 1.89 | 0.89 (inactive) | 1.09 (inactive) | 0.791
CC(C)N1C(=O)c2ccccc2[C@@H](C(=O)NCC(F)(F)F)[C@@H]1c1ccc(CO)cc1 | -0.167 | 0.837 (inactive) | 1.03 (inactive) | 0.145 (inactive) | 0.557 (inactive) | -0.268 | -0.152 | -0.0705 | -1.02 | 0.119 | -0.234 (inactive) | 0.0376 | 2.15 (inactive) | 0.336 (inactive) | 0.181 (inactive) | -0.0376 (inactive) | -0.165 | 0.74 (inactive) | 0.912 (inactive) | -1.21
O=C1C2C=CC(C(O)c3cccs3)N(Nc3ccc([N+](=O)[O-])cc3)C2C(=O)N1c1ccccc1 (stereo not given) | 0.0001 | 0.0886 (inactive) | 0.461 (inactive) | -0.685 (inactive) | -0.275 (inactive) | 0.46 | -0.0791 | -0.236 | 0.303 | -0.441 | -0.46 (inactive) | -0.105 | 8.61 (active) | 1.43 (inactive) | 1.75 (inactive) | 0.753 (inactive) | -0.772 | -0.437 (inactive) | -2.75 (inactive) | -1.55
C=CC[C@@]12N=C(c3ccc(OCCCO)cc3)O[C@@H]1c1ccccc1N(CCC)C2=O | 0.318 | -4.06 (inactive) | -1.29 (inactive) | 0.69 (inactive) | -0.707 (inactive) | -0.0328 | -0.0185 | -0.1 | 0.204 | 1.84 | 1.39 (inactive) | 0.568 | 35.3 (active) | 36.6 (active) | 1.75 (inactive) | 6.24 (inactive) | 0.697 | -3.4 (inactive) | -0.215 (inactive) | -1.75
O=C1O[C@H](Cc2ccccc2)[C@@H]2[C@H]3C=CCCC=C3CN2[C@H]1Cc1ccc(O)cc1 | -0.311 | -0.0514 (inactive) | -0.818 (inactive) | -0.0546 (inactive) | 1.11 (inactive) | -0.0955 | 0.214 | -0.2 | -0.632 | -0.282 | 0.676 (inactive) | 0.0811 | 3.72 (inactive) | 0.0962 (inactive) | 0.0059 (inactive) | 0.157 (inactive) | -0.253 | -2.69 (inactive) | -1.58 (inactive) | -1.3
[N-]=[N+]=NCc1ccccc1[C@@H]1OC(c2ccc(OCCCO)cc2)=N[C@]1(Cc1ccccc1N=[N+]=[N-])C(=O)NCC(O)CO (stereo not given in full) | 0.88 | -1.49 (inactive) | 0.12 (inactive) | 0.47 (inactive) | -0.806 (inactive) | 1.74 | 0.791 | 0.553 | 1.65 | -0.771 | 0.553 (inactive) | 1.31 | 20.2 (active) | 5.06 (inactive) | 1.09 (inactive) | 1.1 (inactive) | -0.0256 | -0.868 (inactive) | 0.704 (inactive) | 1.5
COC(=O)[C@@]1(Cc2ccc(F)cc2)[C@H]2c3cc(C(=O)N4CCCC4)n(CCc4ccccn4)c3C[C@H]2CN1C(=O)c1ccccc1 | -0.0942 | -0.619 (inactive) | -0.237 (inactive) | 2.87 (inactive) | 0.245 (inactive) | 0.478 | 0.0889 | -0.226 | 0.783 | 0.208 | -1.04 (inactive) | 0.413 | 1.8 (inactive) | 0.408 (inactive) | 0.394 (inactive) | 0.446 (inactive) | -0.697 | 0.557 (inactive) | -0.279 (inactive) | -0.188
